Assay outcomes (PubChem)
DUX4 inh: blocks DUX4-driven transcriptional activation | 293T-iDUX4 ZSCAN4-Gaussia luciferase reporter, 24 h; stronger effect = lower value | activity change, negative = inhibition, % (no concentration beside the values) | hit rate 0.8% among 37,000 | AID 1224904;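 active means mean inhibition of at least 10% in the main channel, exceeding the control channel by a set limit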
Numbers stand for hits; - = inactive; ! = a repeat was not active. This is one part of a sample in which hits are shown more often than they occur.

SMILES	DUX4 inh
CO[C@@H]1CN(C)C(=O)c2ccc(NC(=O)Nc3cccc(F)c3)cc2OC[C@@H](C)N(C(=O)Nc2c(C)noc2C)C[C@@H]1C	-
CN(C)C(=O)c1cccc(-c2ccc(C3[C@@H]4CN(S(=O)(=O)c5cccc(Cl)c5)C[C@H]3N4)cc2)c1 (some centres undefined)	-28.2
CO[C@H]1CN(C)C(=O)c2cc(NC(=O)c3cnccn3)ccc2OC[C@@H](C)N(C)C[C@H]1C	-
N#Cc1ccc(-c2ccc(C3[C@H]4CNC[C@@H]3N4C(=O)Nc3ccccc3F)cc2)cc1 (some centres undefined)	-
COCC(=O)N1CC(=O)N2[C@@H](CO)[C@@H](c3ccc(C#Cc4cccnc4)cc3)[C@@H]2C1	-
COc1ccc2c3c(n(C)c2c1)[C@H](CO)N(CC1CC1)CC31CN(C(=O)c2ccc(F)cc2)C1	-37.2
CN(C)C(=O)c1ccc(-c2ccc([C@@H]3[C@@H](CO)N4CCCCN(CCC(F)(F)F)C[C@@H]34)cc2)cc1	-
C(=C\c1ccc(C2[C@@H]3CN(Cc4ccc5c(c4)OCO5)C[C@H]2N3)cc1)/c1ccccc1 (some centres undefined)	-40.8!
O=S(=O)(c1ccccc1)N1CCCCN2[C@H](C1)[C@@H](c1ccc(-c3ccccc3)cc1)[C@@H]2CO	-
CNC[C@@H]1OCCCC[C@@H](C)Oc2ccc(NC(=O)CCC(F)(F)F)cc2C(=O)N([C@H](C)CO)C[C@H]1C	-
CCC(=O)N[C@@H]1CC[C@@H](CCNC(=O)Nc2ccc(F)cc2)O[C@H]1CO	-
COc1cc(CN2CC3(CN(C)C3)c3c([nH]c4cc(OC)ccc34)[C@@H]2CO)cc(OC)c1	-
COC(=O)C[C@@H]1CC[C@H]2[C@@H](COc3ccc(NC(=O)c4ccc(OC)cc4)cc3C(=O)N2C)O1	-
COCC(=O)N1CC(=O)N2[C@H](C1)[C@H](c1ccc(C#Cc3cccnc3)cc1)[C@@H]2CO	-
COc1ccccc1CN1CC[C@@H]2[C@H](CO)Nc3ccc(C#Cc4ccccc4)cc3[C@@H]21	-
CN(C)C(=O)C[C@H]1CC[C@H]2[C@@H](COC[C@H](O)CN2Cc2ccc(C(F)(F)F)cc2)O1	-
CCNC(=O)[C@H]1[C@H](CO)[C@H]2Cn3c(ccc(-c4cccc(F)c4)c3=O)[C@@H]1N2C(=O)c1cnccn1	-
CO[C@H]1CC[C@H]2CCN(C)C(=O)[C@H](C)[C@@H](OC)CN(C)C(=O)c3cccc(C#N)c3OC[C@H]1O2	-
Cc1cccc(-c2ccc(C3[C@@H]4CN(C(=O)Nc5ccccc5)C[C@H]3N4)cc2)c1 (some centres undefined)	-
Cc1noc(C)c1C(=O)N(C)C[C@@H]1OCc2ccccc2-c2c(n(C)c3ccccc23)C(=O)N([C@@H](C)CO)C[C@@H]1C	-
COCC(=O)N1CC[C@H]2[C@H](CO)Nc3ccc(-c4ccc(C#N)cc4)cc3[C@H]21	-
COCC(=O)N1CC2(C1)CN(Cc1cccc(OC)c1)[C@H](CO)c1[nH]c3cc(OC)ccc3c12	-
CN1c2ccc(-c3cccc(F)c3)cc2[C@H]2[C@H](CCN2C(=O)c2ccccc2F)[C@H]1CO	-45.1
O=S(=O)(c1ccc(F)cc1)N1CCCCN2[C@@H](CO)[C@H](c3ccc(C#CC4CC4)cc3)[C@@H]2C1	-25.9
N#Cc1ccc(-c2ccc([C@@H]3[C@@H]4CN(Cc5cocn5)C[C@H]3N4)cc2)cc1	-75.0
SMILES	DUX4 inh
O=C(c1ccccc1F)N1CC[C@H]2[C@H](CO)Nc3ccc(C#Cc4ccc(F)cc4)cc3[C@H]21	-
N#Cc1cccc(-c2ccc(C3[C@@H]4CN(C(=O)c5cccnc5)C[C@H]3N4)cc2)c1 (some centres undefined)	-
COc1ccccc1C#Cc1ccc2c(c1)[C@@H]1[C@@H](CCN1S(=O)(=O)c1cccc(C)c1)[C@H](CO)N2	-
CCC(=O)N1[C@@H](CO)[C@@H](c2ccc(-c3ccc(F)cc3)cc2)C12CN(C(C)=O)C2	-
CCC(=O)N1C[C@H](O)COC[C@H]2O[C@H](CC(=O)NCc3ccccc3Cl)CC[C@@H]21	-
O=C1N[C@@H](c2ccccc2)COCc2cn(nn2)CC[C@@H]1Cc1ccc(-c2ccccc2)cc1	-
Cc1cccc(-c2ccc([C@@H]3[C@@H](CO)N4CCCCN(Cc5ccncc5)C[C@H]34)cc2)c1	-
COc1ccc(C#Cc2ccc3c(c2)[C@H]2[C@H](CCN2C(=O)c2ccccc2F)[C@H](CO)N3)cc1	-32
CN1c2ccc(Br)cc2[C@@H]2[C@@H](CCN2S(=O)(=O)c2ccccc2F)[C@H]1CO	-
CNC[C@@H]1Oc2c(NS(=O)(=O)c3c(C)noc3C)cccc2C(=O)N([C@H](C)CO)C[C@H]1C	-
C[C@H]1CC(=O)N[C@@H](c2ccccc2)C/C=C\C[C@H](c2ccccc2)NC1=O	-
O=C(N[C@H]1CC[C@@H](CC(=O)N2CCOCC2)O[C@H]1CO)c1cccc(F)c1	-
COc1cccc(C(=O)Nc2ccc3c(c2)C(=O)N(C)[C@@H]2CC[C@H](CC(=O)NCc4ccccc4F)O[C@@H]2CO3)c1	-
C[C@@H]1CN([C@@H](C)CO)C(=O)c2cc(-c3ccccc3)cnc2O[C@@H]1CN(C)C(=O)c1ccccn1	-
O=C(Cc1ccccc1)N1CC(=O)N2[C@@H](CO)[C@H](c3ccc(C#CCc4ccccc4)cc3)[C@@H]2C1	-
Cc1cccc(-c2ccc(C3[C@@H]4CN(C(=O)Cc5ccncc5)C[C@H]3N4)cc2)c1 (some centres undefined)	-
O=C(Nc1ccc2c(c1)[C@@H]1C[C@H](CC(=O)N3CCc4ccccc4C3)O[C@@H](CO)[C@@H]1O2)C1CCOCC1	-
CN1c2ccc(-c3cccc(F)c3)cc2[C@H]2[C@H](CCN2C(=O)c2ccncc2)[C@@H]1CO	-
C[C@H](O)C#Cc1ccc([C@@H]2[C@H]3CN(C(=O)c4ccc5c(c4)OCO5)CCCCN3[C@H]2CO)cc1	-
CN(C)C(=O)[C@H]1[C@H](CO)[C@H]2Cn3c(ccc(-c4ccncc4)c3=O)[C@H]2N1Cc1ccccc1	-
CC(C)(O)C#Cc1ccc([C@@H]2[C@@H](CO)N3CCCCN(C(=O)c4ccc(F)cc4)C[C@H]23)cc1	-
O=C(CN1CCOCC1)N1CCCCN2[C@@H](CO)[C@@H](c3ccc(C#Cc4ccccc4F)cc3)[C@@H]2C1	-
CC(C)CC#Cc1ccc([C@@H]2[C@H](CO)N3CCCCN(S(=O)(=O)Cc4ccccc4)C[C@@H]23)cc1	-
O=C(Cc1ccccc1)N1CC[C@@H]2[C@@H](CO)Nc3ccc(-c4ccccc4F)cc3[C@@H]21	-
COCC(=O)N1CC[C@@H]2[C@H]1c1cc(-c3ccc(C#N)cc3)ccc1N[C@@H]2CO	-33.7
SMILES	DUX4 inh
C[C@@H]1CN([C@H](C)CO)C(=O)c2cc(NS(=O)(=O)c3cccs3)ccc2O[C@H]1CN(C)Cc1ccc(C(=O)O)cc1	-
COc1ccccc1NC(=O)N[C@H]1CC[C@H](CCNC(=O)c2ccc3c(c2)OCO3)O[C@@H]1CO	-
C[C@@H]1CN([C@H](C)CO)C(=O)c2c(c3ccccc3n2C)-c2ccccc2CO[C@@H]1CN(C)C(=O)Nc1ccccc1C(F)(F)F	-
O=C(Cc1ccccc1)N1CC(=O)N2[C@H](C1)[C@@H](c1ccc(C#CCc3ccccc3)cc1)[C@@H]2CO	-33.8
C[C@H](CO)N1C[C@H](C)[C@@H](CN(C)Cc2ccccc2C(F)(F)F)OCc2ccccc2-c2c(n(C)c3ccccc23)C1=O	-46
O=C(c1cccc(F)c1)N1CC[C@@H]2[C@H](CO)Nc3ccc(C#Cc4ccc(F)cc4)cc3[C@@H]21	-41.7
COCCNC(=O)C[C@@H]1C[C@H]2c3cc(NC(=O)c4ccc5c(c4)OCO5)ccc3O[C@H]2[C@H](CO)O1	-
